How the values were obtained:
[1] = biological target: T1, Muscle, skeletal receptor tyrosine-protein kinase (Homo sapiens) (UniProt O15146); settings: at 1 µM;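 note: reported value is the mean percent inhibition of MuSK kinase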
T1 sequence (whole entry): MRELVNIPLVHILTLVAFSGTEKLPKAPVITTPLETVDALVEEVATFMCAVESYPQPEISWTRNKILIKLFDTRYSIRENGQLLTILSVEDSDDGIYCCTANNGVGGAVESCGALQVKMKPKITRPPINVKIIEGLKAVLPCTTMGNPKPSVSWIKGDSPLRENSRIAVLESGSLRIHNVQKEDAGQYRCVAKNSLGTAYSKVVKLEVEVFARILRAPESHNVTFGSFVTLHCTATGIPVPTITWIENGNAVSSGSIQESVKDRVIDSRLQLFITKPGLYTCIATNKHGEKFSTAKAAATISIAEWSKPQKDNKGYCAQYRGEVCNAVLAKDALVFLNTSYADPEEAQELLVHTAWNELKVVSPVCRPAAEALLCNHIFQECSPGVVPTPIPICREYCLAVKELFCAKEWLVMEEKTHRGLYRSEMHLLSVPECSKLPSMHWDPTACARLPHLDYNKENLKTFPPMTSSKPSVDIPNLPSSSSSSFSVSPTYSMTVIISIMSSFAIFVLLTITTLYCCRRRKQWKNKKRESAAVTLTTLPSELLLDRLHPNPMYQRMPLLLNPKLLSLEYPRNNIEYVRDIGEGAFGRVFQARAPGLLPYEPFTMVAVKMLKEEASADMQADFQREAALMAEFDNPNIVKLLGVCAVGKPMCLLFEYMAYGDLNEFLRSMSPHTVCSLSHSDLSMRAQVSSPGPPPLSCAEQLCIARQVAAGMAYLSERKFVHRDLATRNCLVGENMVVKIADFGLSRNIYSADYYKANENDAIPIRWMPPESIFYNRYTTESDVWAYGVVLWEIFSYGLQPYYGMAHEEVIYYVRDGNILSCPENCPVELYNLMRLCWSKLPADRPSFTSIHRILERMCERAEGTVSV

[2] = biological target: Platelet-derived growth factor receptor alpha (Homo sapiens) (UniProt P16234); settings: at 0.1 µM
[3] = biological target: Platelet-derived growth factor receptor alpha (Homo sapiens) (UniProt P16234); settings: at 1 µM
[4] = system: Platelet-derived growth factor receptor alpha (Homo sapiens), P16234 [D842V]; settings: at 0.1 µM
[5] = system: Platelet-derived growth factor receptor alpha (Homo sapiens), P16234 [D842V]; settings: at 1 µM
[6] = system: Platelet-derived growth factor receptor alpha (Homo sapiens), P16234 [T674I]; settings: at 0.1 µM
[7] = system: Platelet-derived growth factor receptor alpha (Homo sapiens), P16234 [T674I]; settings: at 1 µM
[8] = system: Platelet-derived growth factor receptor alpha (Homo sapiens), P16234 [V561D]; settings: at 0.1 µM
[9] = system: Platelet-derived growth factor receptor alpha (Homo sapiens), P16234 [V561D]; settings: at 1 µM
[10] = biological target: Platelet-derived growth factor receptor beta (Homo sapiens) (UniProt P09619); settings: at 0.1 µM;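 note: reported value is the mean percent inhibition of the kinase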
Sequence of Platelet-derived growth factor receptor beta (Homo sapiens) (P09619 whole entry): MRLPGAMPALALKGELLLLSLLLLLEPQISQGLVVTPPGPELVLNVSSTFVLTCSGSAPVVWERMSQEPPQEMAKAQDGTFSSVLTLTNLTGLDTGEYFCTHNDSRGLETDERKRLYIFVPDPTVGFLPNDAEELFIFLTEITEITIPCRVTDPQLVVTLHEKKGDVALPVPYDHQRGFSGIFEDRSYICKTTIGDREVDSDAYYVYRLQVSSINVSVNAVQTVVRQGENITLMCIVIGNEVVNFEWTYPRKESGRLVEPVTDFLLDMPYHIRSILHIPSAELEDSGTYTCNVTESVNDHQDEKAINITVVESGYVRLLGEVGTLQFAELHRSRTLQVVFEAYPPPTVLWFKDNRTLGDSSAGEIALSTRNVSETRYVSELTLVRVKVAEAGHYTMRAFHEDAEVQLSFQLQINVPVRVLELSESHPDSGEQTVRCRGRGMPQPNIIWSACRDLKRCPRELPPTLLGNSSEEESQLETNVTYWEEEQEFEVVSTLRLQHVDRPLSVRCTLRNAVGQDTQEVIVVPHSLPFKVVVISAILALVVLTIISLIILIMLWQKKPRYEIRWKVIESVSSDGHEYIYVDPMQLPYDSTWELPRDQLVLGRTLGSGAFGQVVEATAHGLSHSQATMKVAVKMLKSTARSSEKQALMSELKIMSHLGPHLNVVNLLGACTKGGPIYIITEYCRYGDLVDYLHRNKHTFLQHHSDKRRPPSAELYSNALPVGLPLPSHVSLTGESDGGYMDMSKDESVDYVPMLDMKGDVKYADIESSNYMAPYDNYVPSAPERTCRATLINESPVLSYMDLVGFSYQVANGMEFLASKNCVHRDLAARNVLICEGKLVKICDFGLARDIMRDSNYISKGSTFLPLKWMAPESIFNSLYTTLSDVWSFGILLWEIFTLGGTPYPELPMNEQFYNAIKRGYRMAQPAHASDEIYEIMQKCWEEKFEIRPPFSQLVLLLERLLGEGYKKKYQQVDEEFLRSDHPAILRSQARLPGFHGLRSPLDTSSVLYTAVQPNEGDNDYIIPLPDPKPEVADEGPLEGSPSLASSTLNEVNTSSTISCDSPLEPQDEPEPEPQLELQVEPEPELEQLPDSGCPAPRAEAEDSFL

Sequence of Platelet-derived growth factor receptor alpha (Homo sapiens), P16234 [T674I] (P16234 whole entry T674I): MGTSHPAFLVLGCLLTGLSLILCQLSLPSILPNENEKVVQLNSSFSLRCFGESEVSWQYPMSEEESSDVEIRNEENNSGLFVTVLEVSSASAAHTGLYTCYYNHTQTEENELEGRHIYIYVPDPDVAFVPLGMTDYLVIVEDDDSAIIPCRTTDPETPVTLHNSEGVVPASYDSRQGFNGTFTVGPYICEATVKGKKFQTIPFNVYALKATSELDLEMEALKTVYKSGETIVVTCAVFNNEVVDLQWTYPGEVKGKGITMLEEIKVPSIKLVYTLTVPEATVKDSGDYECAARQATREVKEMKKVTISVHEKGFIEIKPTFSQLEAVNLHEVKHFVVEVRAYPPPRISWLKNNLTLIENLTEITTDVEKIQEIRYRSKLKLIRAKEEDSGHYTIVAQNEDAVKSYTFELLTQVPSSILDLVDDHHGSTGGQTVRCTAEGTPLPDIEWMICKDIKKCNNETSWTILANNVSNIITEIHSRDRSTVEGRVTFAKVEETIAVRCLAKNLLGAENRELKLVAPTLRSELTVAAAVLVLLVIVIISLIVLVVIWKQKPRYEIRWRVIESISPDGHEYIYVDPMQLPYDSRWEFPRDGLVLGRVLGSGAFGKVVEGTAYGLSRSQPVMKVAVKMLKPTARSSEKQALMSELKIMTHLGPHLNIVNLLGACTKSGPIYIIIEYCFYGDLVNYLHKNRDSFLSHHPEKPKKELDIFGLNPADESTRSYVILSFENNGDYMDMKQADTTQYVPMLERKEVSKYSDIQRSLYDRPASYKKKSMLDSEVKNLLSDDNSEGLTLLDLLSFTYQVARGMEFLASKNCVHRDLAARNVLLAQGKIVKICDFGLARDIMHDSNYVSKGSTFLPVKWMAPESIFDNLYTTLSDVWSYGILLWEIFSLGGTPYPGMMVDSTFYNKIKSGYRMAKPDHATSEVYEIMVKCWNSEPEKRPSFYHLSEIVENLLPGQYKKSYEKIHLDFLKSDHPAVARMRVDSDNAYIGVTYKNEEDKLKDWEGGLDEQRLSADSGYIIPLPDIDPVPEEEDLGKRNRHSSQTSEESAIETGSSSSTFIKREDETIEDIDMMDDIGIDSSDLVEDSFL
Sequence of Platelet-derived growth factor receptor alpha (Homo sapiens), P16234 [V561D] (P16234 whole entry V561D): as the sequence (P16234 whole entry T674I) above, with V561D, I674T counted along it
Sequence of Platelet-derived growth factor receptor alpha (Homo sapiens) (P16234 whole entry): as the sequence (P16234 whole entry T674I) above, with I674T counted along it
Sequence of Platelet-derived growth factor receptor alpha (Homo sapiens), P16234 [D842V] (P16234 whole entry D842V): as the sequence (P16234 whole entry T674I) above, with I674T, D842V counted along it

Compound	inhibition [1]	inhibition [2]	inhibition [3]	inhibition [4]	inhibition [5]	inhibition [6]	inhibition [7]	inhibition [8]	inhibition [9]	inhibition [10]
Cc1cc(O)cc(C)c1/C=C/c1cncc(-c2nn[nH]n2)c1	2.94%	10.7%	50.9%	2.87%	22.2%	7.51%	5.59%	12.1%	59.3%	9.66%
CS(=O)(=O)Nc1ccc(N/C=C2\C(=O)Nc3ccccc32)cc1	35.9%	9.58%	41.9%	2.98%	18%	11.1%	62.5%	15%	51%	6.47%
NC(=O)c1ccc(-c2nc(-c3ccccn3)c(-c3ccc4c(c3)OCO4)[nH]2)cc1	3.59%	6.2%	9.06%	1.44%	2.57%	8.08%	5.68%	2.28%	4.53%	2.41%
COc1ccc(-c2nn3ncccc3c2-c2ccnc(Nc3ccc(Cl)c(C(F)(F)F)c3)n2)cc1	1.1%	3.58%	7.86%	0.96%	1.8%	3.16%	5.2%	3.43%	3.24%	2.18%
NS(=O)(=O)c1ccc(N/N=C2\C(=O)Nc3ccc(C(=O)NCCc4c[nH]cn4)cc32)cc1	43.1%	23.6%	65.6%	15.9%	62.5%	6.94%	14.5%	12.9%	54.9%	38.6%
COc1cc2ncn(-c3cc(O[C@@H](C)c4ccccc4Cl)c(C(N)=O)s3)c2cc1OC	14.1%	37.9%	73.8%	27%	77.1%	7.94%	50%	32.4%	81.5%	29.8%
Cc1nn(C)c2cc(N(C)c3ccnc(Nc4cccc(S(N)(=O)=O)c4)n3)ccc12	6.58%	22.9%	61.2%	7.33%	36.1%	5.29%	15.1%	23.2%	70.1%	18.2%
CC1=C(C(=O)Nc2ccc3[nH]ncc3c2)C(c2ccc(F)cc2)NC(=O)N1 (stereo not given)	5.88%	4.38%	10.7%	1.76%	3.2%	3.58%	3.03%	3.01%	3.64%	3.65%
COc1ccc(-c2ccncc2)cc1C(N)=O	8.58%	10.2%	15.4%	1.62%	4.35%	5.26%	8.98%	3.41%	6.77%	5.16%
CC1=C(C(=O)Nc2ccc3[nH]ncc3c2)C(c2ccc(Cl)c(Cl)c2)CC(=O)N1 (stereo not given)	4.26%	6.81%	8.15%	0.72%	1.68%	2.47%	1.49%	0.48%	2.1%	1.34%
N#Cc1c(NC(=O)c2cccc3ccccc23)sc2c1CCCC2	4.97%	6.56%	12.2%	4.04%	4.85%	4.77%	9.67%	3.45%	6.79%	3.17%
CCn1c(-c2nonc2N)nc2c(C#CC(C)(C)O)nc(OC[C@@H](N)c3ccccc3)cc21	2.97%	3.38%	30.9%	3.93%	39%	1.39%	27.6%	-2.3%	19.5%	7.96%
CS(=O)(=O)CCNCc1ccc(-c2ccc3ncnc(Nc4ccc(OCc5cccc(F)c5)c(C(F)(F)F)c4)c3c2)o1	2.72%	2.57%	6.52%	2.53%	4.33%	5.78%	5.59%	3.25%	3.17%	-0.33%
Fc1cccc(COc2ccc(Nc3ncnc4cc(-c5ccc[nH]5)sc34)cc2Cl)c1	6.25%	9.2%	15.6%	2.17%	4.7%	4.02%	4.37%	2.42%	5.59%	3.02%
CS(=O)(=O)CCNCc1ccc(-c2ccc3ncnc(Nc4ccc(OCc5ccccc5)c(Cl)c4)c3c2)o1	4.27%	6.84%	9.41%	2.28%	2.49%	8.72%	11.1%	4.4%	4.91%	2.08%
CS(=O)(=O)CCNCc1nc(-c2ccc3ncnc(Nc4ccc(F)c(Cl)c4)c3c2)cs1	2.48%	11.7%	25.9%	1.4%	10.4%	10.8%	8.67%	2.8%	9.09%	3.34%
CS(=O)(=O)CCN(CC#N)Cc1ccc(-c2ccc3ncnc(Nc4ccc(OCc5cccc(F)c5)c(Cl)c4)c3c2)o1	1.87%	5.88%	10.3%	1.15%	3.78%	1.63%	5.75%	1.15%	4.06%	4.64%

Compound	inhibition [1]	inhibition [2]	inhibition [3]	inhibition [4]	inhibition [5]	inhibition [6]	inhibition [7]	inhibition [8]	inhibition [9]	inhibition [10]
Cc1ccc(NC(=O)c2ccnc(N3CCCC3)c2)cc1-c1ccc(C(=O)NCC2CC2)cc1	9.18%	9.86%	20.7%	3.63%	5.68%	6.03%	5.86%	2.7%	11.8%	6.34%
COc1ccc(-c2coc3ncnc(N)c23)cc1	9.1%	8.72%	16.2%	3.41%	6.25%	5.4%	5.37%	6.46%	28%	3.23%
COc1cc2c(cc1Nc1nc(N3CCc4ccccc43)c3cc[nH]c3n1)N(C(=O)CN(C)C)CC2	4.18%	4.13%	3.64%	0.92%	-1.2%	1.67%	0.13%	-0.57%	2.32%	1.46%
O=C1NC(=O)C(c2ccc(Cl)cc2)=C1Nc1ccc(Cl)c(C(=O)O)c1	2.23%	1.93%	7.23%	1.16%	2.61%	0.45%	1.25%	3.89%	3.15%	4.09%
Fc1cccc(COc2ccc(Nc3ncnc4sc(-c5cccs5)cc34)cc2Cl)c1	2.36%	2.17%	5.87%	1.25%	2.11%	3.52%	9.66%	4.39%	4.26%	3.06%
Nc1ncnc2occ(-c3ccc(NC(=O)Nc4cccc(C(F)(F)F)c4)cc3)c12	90.2%	88.2%	93.1%	26.5%	76.4%	79.5%	85%	95.3%	99%	69.4%
COC(=O)Nc1nc2cc(Oc3ccc(NC(=O)Nc4cccc(C(=O)O)c4)cc3)ccc2[nH]1	2.82%	10.8%	39.3%	0.99%	1.56%	6.17%	35.1%	18.8%	43.9%	6.26%
COc1cc2ncn(-c3cc(OCc4ccccc4Cl)c(C(N)=O)s3)c2cc1OC	21.2%	46.7%	90.5%	30.4%	82.2%	9.35%	69.7%	39.1%	83.3%	41%
CCCN1CCC(Oc2cc(Nc3nc(Nc4cccc(F)c4C(N)=O)c4cc[nH]c4n3)c(OC)cc2Cl)CC1	8.65%	3.93%	11.6%	0.78%	-0.29%	2.51%	1.04%	1.89%	4.25%	4.35%
O=C(Nc1n[nH]c2nc(-c3ccco3)c(Br)cc12)C1CC1	6.32%	4.56%	12.9%	0.77%	4.15%	5.19%	6.07%	0.75%	4.4%	3.97%
CCn1c(-c2nonc2N)nc2c(N3CCCC3)nccc21	3.11%	-0.08%	6.63%	1.78%	3.11%	0.33%	0.11%	3.21%	3.61%	3.37%
NC(=O)c1cccc(Nc2nccc(Nc3cccc4[nH]ncc34)n2)c1	15.3%	23.7%	71.3%	13.2%	67.7%	-2.44%	4.54%	20.7%	70.4%	42.1%
Cc1cccc(-c2n[nH]cc2-c2ccc3ncccc3n2)n1	2.87%	10.7%	55.3%	18.8%	68.7%	1.71%	0.07%	12.3%	53%	2.42%
[O-][S+]1CCN(Cc2ccc(-c3ccc4ncnc(Nc5ccc(OCc6ccccc6)c(F)c5)c4c3)o2)CC1	3.05%	3.33%	4.2%	2.67%	1.42%	2.19%	3.59%	0.45%	3.92%	1.19%
COc1cccc(-n2ncc3c(N/N=C/c4cccc(F)c4)ncnc32)c1	11.4%	13.6%	49.5%	10.6%	48.1%	6.11%	22.2%	8.22%	41.1%	12.2%
O=C1NC(=O)C(c2ccccc2Cl)=C1Nc1cccc(O)c1	6.51%	5.26%	9.63%	0.89%	-0.58%	1.6%	2.66%	1.34%	2.14%	4.9%
